Reference: PubChem BioAssay (NCI)
This is part of a sample that, as a whole, favours compounds with a hit. Of some 79,000 tested, about 15% had one in any assay. Values without a mark were called inactive. Activity calls are given as the source filed them. Cut-off read from the data, not from the text of the source: active = growth inhibition above about 70%; inactive = the rest.

Experiment: NCI Yeast Anticancer Drug Screen. Data for the rad14 strain (AID 159);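 note: 0% = growth of vehicle-treated control cultures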
Conditions: S. cerevisiae rad14 strain growth inhibition, hits give high values
Procedure: Growth inhibition of yeast strains with defined genetic alterations is measured as a screen for potential anti-cancer activity. Selected strains with alterations in DNA damage repair or cell cycle control were exposed to compounds and growth inhibition was measured relative to vehicle treated controls. The strain used in this assay is rad14

Row | SMILES | growth inhibition (at 1.2 µM) [%] | growth inhibition (at 3.7 µM) [%] | growth inhibition (at 11.0 µM) | growth inhibition (at 33.0 µM) | growth inhibition (at 100.0 µM)
1 | C/C(=N/NC(=S)N1CCCCCC1)c1cccc(/C(C)=N\NC(=S)N2CCCCCC2)n1 | 6 | 14 | 40% | 71% (active) | 76% (active)
2 | COC1=CC(=O)C2C(C1=O)C(c1ccc(Cl)cc1)[C@@H]2C (stereo not given in full) | -3 | 12 | 98% (active) | 99% (active) | 99% (active)
3 | Fc1ccc(NC(=S)SCc2ccc3c(c2)OCO3)cc1F | -9 | 20 | 65% | 99% (active) | 94% (active)
4 | O=[N+]([O-])c1cccc2nccc(NCCCO)c12 | -9 | 4 | 34% | 75% (active) | 91% (active)
5 | Cc1c(C(Cc2ccccc2N(C)C(=O)/C=C\C(=O)O)c2c[nH]c3ccccc23)c2ccccc2n1C (stereo not given) | -3 | -11 | -14% | -13% | 33%
6 | O=[N+]([O-])C(=C(Sc1ccccc1)Sc1ccccc1)C(Cl)=C(Cl)Cl | 4 | 7 | 19% | 27% | 28%
7 | CCCCCCCCCC/C=C\C(=O)O | -3 | -5 | -1% | 38% | 98% (active)
8 | O=C(CCCN1CCC2(CC1)CC(=O)N(N1CCCCCC1)C2=O)c1ccc(F)cc1 | 45 | 51 | 64% | 73% (active) | 87% (active)
